This is an account of results in ChEMBL document CHEMBL3433997, “St. Jude Leishmania screening dataset” (2016).

One may read the inhibition as the change of the read-out against control, counted positive when it falls.

Structures are written as SMILES.

For one test, the target named is Solute carrier family 2, facilitated glucose transporter member 1 (Homo sapiens) (UniProt P11166). The test is described as follows: ST_JUDE_LEISH: Cytotoxicity at 2uM final concentration against transgenic Leishmania Mexicana promastigotes LmGLUT1 that are glucose transport deficient and complemented with the human glucose transporter GLUT1. Activity is measured by DNA content using SYBR green in vitro. It is filed as functional.
Solute carrier family 2, facilitated glucose transporter member 1 (Homo sapiens), sequence (P11166 whole entry): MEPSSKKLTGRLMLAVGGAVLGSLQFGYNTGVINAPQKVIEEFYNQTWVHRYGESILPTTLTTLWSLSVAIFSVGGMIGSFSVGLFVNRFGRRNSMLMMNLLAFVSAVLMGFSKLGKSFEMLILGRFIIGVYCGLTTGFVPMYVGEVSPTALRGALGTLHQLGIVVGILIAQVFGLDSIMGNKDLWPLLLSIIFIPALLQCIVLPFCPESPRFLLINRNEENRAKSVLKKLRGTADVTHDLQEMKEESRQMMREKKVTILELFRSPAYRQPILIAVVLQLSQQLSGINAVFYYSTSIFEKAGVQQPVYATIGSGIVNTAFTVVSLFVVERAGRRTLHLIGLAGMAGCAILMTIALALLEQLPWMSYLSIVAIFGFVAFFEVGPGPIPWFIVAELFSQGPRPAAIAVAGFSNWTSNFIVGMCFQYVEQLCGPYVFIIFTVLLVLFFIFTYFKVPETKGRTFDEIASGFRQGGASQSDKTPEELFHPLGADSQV
Take `Nc1nccc2ccc(-c3ccsc3)cc12`: the inhibition came out at 5.2%.
As for `Cc1cc(=NN=Cc2cccc(F)c2)c2cc(F)ccc2[nH]1`, the inhibition turned out to be 8.18%.
For `Fc1ccc2[nH]c(-c3cccc(-c4ccc(CNCc5cnn(-c6ccccc6)n5)cc4)c3)nc2c1`, the inhibition came to 0.4%.
Regarding `O=C(O)Cc1ccc(-c2c[nH]c3ncc(-c4cccc5ncccc45)cc23)cc1`, the inhibition stood at 2.28%.
Still for that read-out and setting: next, `Cc1nc(-c2nc(NCCc3cnccn3)ncc2-c2ccsc2)sc1C`: 0.04%; `COc1cccc2c1CCN(CCN1CCC(CNC(=O)c3ccc(-c4ccc(C#N)cc4)cc3)CC1)C2`: 7.68%.
Still for that read-out and setting: for `O=C(/C=C/c1ccc(Cl)c(Cl)c1)NCCCCCN1CCC(NC(=O)Nc2ccc(F)c(F)c2)CC1` the value was -1.34%; for `NCC1CCCN1Cc1ccc(-c2ccc(-c3nc4ccccc4[nH]3)s2)cc1` (stereo not drawn), -0.41%; for `COc1ccc(NC(=O)NCC2CCCN(CCCCCNC(=O)/C=C/c3ccc(Cl)c(Cl)c3)C2)c(OC)c1` (stereo not drawn), -0.03%.
The same measure, in the same setting: next, `Cc1cccc2nc(-c3cccc(-c4cccc(NC(=O)Nc5ccccc5)c4)c3)[nH]c12`: 3.85%; `COc1ccc(C(=O)Nc2ccc(-c3ccc([N+](=O)[O-])cc3)cc2)cc1CCCN(C)C`: 2.83%.
Consider `Cc1cccc2nc(-c3cccc(-c4cccc(NC(=O)Nc5ccc(F)c(F)c5F)c4)c3)[nH]c12`, for which the inhibition came out at 1.75%.
The same measure, in the same setting: next, `Cc1cccc2c(CON3C(N)=NC(N)=NC3(C)C)cccc12`: 0.73%; `CCCCCCCN1CCC(CC(=O)Nc2ccnc3ccc(OC)cc23)CC1`: 11.3%; `CCCCCCN1CCCN(Cc2ccc(C(=O)Nc3cccc(CC)c3)cc2)CC1`: 4.76%.
Still for that read-out and setting: for `Cc1nc(-c2nc(N3CCC(C(N)=O)CC3)ncc2-c2ccsc2)sc1C` the value was 8.94%; for `Cc1ccc(Nc2cc(C)nn2-c2nc(C)cc(O)n2)cc1`, 75.4%; for `Oc1c(C=Nn2cnnc2)sc2ccccc12`, -0.72%.
On to `CCCCN(CCCC)C(=N)c1cccc2c1CCCC2`, for which the inhibition worked out at 2.36%.
For `O=C(Cn1c(CCc2cccc(F)c2F)nc(=O)c2ccccc21)N(CCN1CCCC1)Cc1ccc(-c2ccc(C(F)(F)F)cc2)cc1`, the inhibition stood at 0.45%.
Still for that read-out and setting: for `CN(C)CCCn1cncc1-c1ccc2ncnc(Nc3ccc(OCc4ccccc4)cc3)c2c1` the value was 4.09%; for `Cc1cc(NC(=O)Nc2ccc3sccc3c2)c2ccccc2n1`, 2.24%; for `COc1c(C2CCN(CCCCNC(=O)c3ccc(-c4ccc(NC(=O)C(F)(F)F)cc4)cc3)CC2)ccc2c1CCCC2`, 1.22%.
In the case of `CCCCn1c(=N)c(C(=O)NCc2cccnc2)cc2c(=O)n3cccc(C)c3nc21`, the inhibition was 4.38%.
On to `CC(=O)Nc1nc(C(=O)Nc2cccc(-c3cccc(-c4nc5cccc(C)c5[nH]4)c3)c2)cs1`, for which the inhibition was 6.67%.
Same read-out and setting: for `CCOc1ccc2nc(NC(=O)c3csnn3)sc2c1` the value was 4.69%.
Still for that read-out and setting: for `O=C(/C=C/c1ccc(Cl)c(Cl)c1)N1CCC(CN2CCC(c3c[nH]c4ccncc34)CC2)CC1` the value was 4.66%; for `O=C(Nc1cccc(-c2ccc(-c3nc4cc(F)ccc4[nH]3)cc2)c1)c1csnn1`, 12.4%.
For the molecule `COc1ccc(NC(=O)/C=C/c2ccccc2Cl)cc1OCCN1CCC(NC2CC2)CC1`, the inhibition is 8.25%.
On the same count and under the same terms, for `COc1ccc2[nH]ccc(=NN=Cc3ccncc3)c2c1` the value was 3.57%; for `Cn1c(N)cc(-c2ccc(Br)cc2)c2c(=O)nc(N)nc1-2`, 6.75%.
In the case of `CCOC(=O)c1cn(CC)c2cc(N3CCCCC3)c(F)cc2c1=O`, the inhibition is 3.39%.
The same measure, in the same setting: for `CCN(CC)CCNC(=O)c1ccc(N/C=C2\C(=O)Nc3ccc(S(=O)(=O)Cc4c(Cl)cccc4Cl)cc32)cc1` the value was -0.98%.
Take `CC1(C)[C@H]2CC[C@@H](CNc3nc(NCCc4c[nH]cn4)nc(Nc4ccc(Oc5ccccc5)cc4)n3)[C@@H]1C2`: the inhibition was 1.23%.
The same measure, in the same setting: for `CCCCCN1CCCC1CNS(=O)(=O)c1cccc(C(=O)Nc2cccc(C#N)c2)c1` (stereo not drawn) the value was 2.62%; for `Cn1cnc2nc(NCCc3ccccc3)nc(NCc3cccc4ccccc34)c21`, 0.91%; for `O=C(Nc1ccc(Cl)cc1)c1ccc(CN2CCCN(Cc3cccc(O)c3)CC2)cc1`, 1.65%.
`CC1CCN(C(=O)CSc2nc(-c3ccc(C(C)C)cc3)no2)CC1`: the inhibition stood at 7.2%.
Take `CC(C)c1ccc(-c2noc(SCC(=O)N(C)c3ccc(F)cc3)n2)cc1`: the inhibition is -1.33%.

The next test has as its target Hexose transporter 1 (Plasmodium falciparum) (UniProt O97467). The test is described as follows: ST_JUDE_LEISH: Cytotoxicity at 2uM final concentration against transgenic Leishmania Mexicana promastigotes LmPfHT that are glucose transport deficient and complemented with the Plasmodium falciparum hexose transporter. Activity is measured by DNA content using SYBR green in vitro. In kind it is functional.
With `Nc1nccc2ccc(-c3ccsc3)cc12`, the inhibition is 3.92%.
Still for that read-out and setting: for `Cc1cc(=NN=Cc2cccc(F)c2)c2cc(F)ccc2[nH]1` the value was 9.63%.
On to `Fc1ccc2[nH]c(-c3cccc(-c4ccc(CNCc5cnn(-c6ccccc6)n5)cc4)c3)nc2c1`, for which the inhibition came to 1.9%.
Regarding `O=C(O)Cc1ccc(-c2c[nH]c3ncc(-c4cccc5ncccc45)cc23)cc1`, the inhibition was 1.77%.
Still for that read-out and setting: for `Cc1nc(-c2nc(NCCc3cnccn3)ncc2-c2ccsc2)sc1C` the value was 0.59%; for `COc1cccc2c1CCN(CCN1CCC(CNC(=O)c3ccc(-c4ccc(C#N)cc4)cc3)CC1)C2`, 3.84%; for `O=C(/C=C/c1ccc(Cl)c(Cl)c1)NCCCCCN1CCC(NC(=O)Nc2ccc(F)c(F)c2)CC1`, -0.67%.
Still for that read-out and setting: for `NCC1CCCN1Cc1ccc(-c2ccc(-c3nc4ccccc4[nH]3)s2)cc1` (stereo not drawn) the value was -0.71%; for `COc1ccc(NC(=O)NCC2CCCN(CCCCCNC(=O)/C=C/c3ccc(Cl)c(Cl)c3)C2)c(OC)c1` (stereo not drawn), 3.1%; for `Cc1cccc2nc(-c3cccc(-c4cccc(NC(=O)Nc5ccccc5)c4)c3)[nH]c12`, 3.36%.
Same read-out and setting: next, `COc1ccc(C(=O)Nc2ccc(-c3ccc([N+](=O)[O-])cc3)cc2)cc1CCCN(C)C`: 3.93%; `Cc1cccc2nc(-c3cccc(-c4cccc(NC(=O)Nc5ccc(F)c(F)c5F)c4)c3)[nH]c12`: 2.51%.
As to `Cc1cccc2c(CON3C(N)=NC(N)=NC3(C)C)cccc12`, the inhibition stood at 1.67%.
As to `CCCCCCCN1CCC(CC(=O)Nc2ccnc3ccc(OC)cc23)CC1`, the inhibition is 9.11%.
Same read-out and setting: for `CCCCCCN1CCCN(Cc2ccc(C(=O)Nc3cccc(CC)c3)cc2)CC1` the value was 3.36%; for `Cc1nc(-c2nc(N3CCC(C(N)=O)CC3)ncc2-c2ccsc2)sc1C`, 7.69%.
As for `Cc1ccc(Nc2cc(C)nn2-c2nc(C)cc(O)n2)cc1`, the inhibition stood at 73.6%.
Turning to `Oc1c(C=Nn2cnnc2)sc2ccccc12`, the inhibition came to 5.61%.
In the case of `CCCCN(CCCC)C(=N)c1cccc2c1CCCC2`, the inhibition came out at 3.35%.
On the same count and under the same terms, for `O=C(Cn1c(CCc2cccc(F)c2F)nc(=O)c2ccccc21)N(CCN1CCCC1)Cc1ccc(-c2ccc(C(F)(F)F)cc2)cc1` the value was 0.38%.
Consider `CN(C)CCCn1cncc1-c1ccc2ncnc(Nc3ccc(OCc4ccccc4)cc3)c2c1`, for which the inhibition worked out at 6.87%.
On to `Cc1cc(NC(=O)Nc2ccc3sccc3c2)c2ccccc2n1`, for which the inhibition is 2.66%.
The same measure, in the same setting: next, `COc1c(C2CCN(CCCCNC(=O)c3ccc(-c4ccc(NC(=O)C(F)(F)F)cc4)cc3)CC2)ccc2c1CCCC2`: 4.26%.
Turning to `CCCCn1c(=N)c(C(=O)NCc2cccnc2)cc2c(=O)n3cccc(C)c3nc21`, the inhibition is 5.85%.
As for `CC(=O)Nc1nc(C(=O)Nc2cccc(-c3cccc(-c4nc5cccc(C)c5[nH]4)c3)c2)cs1`, the inhibition turned out to be 1.89%.
As for `CCOc1ccc2nc(NC(=O)c3csnn3)sc2c1`, the inhibition was found to be 3.55%.
Same read-out and setting: next, `O=C(/C=C/c1ccc(Cl)c(Cl)c1)N1CCC(CN2CCC(c3c[nH]c4ccncc34)CC2)CC1`: 5.47%; `O=C(Nc1cccc(-c2ccc(-c3nc4cc(F)ccc4[nH]3)cc2)c1)c1csnn1`: 11.9%.
Still for that read-out and setting: for `COc1ccc(NC(=O)/C=C/c2ccccc2Cl)cc1OCCN1CCC(NC2CC2)CC1` the value was 5.69%; for `COc1ccc2[nH]ccc(=NN=Cc3ccncc3)c2c1`, 3.95%; for `Cn1c(N)cc(-c2ccc(Br)cc2)c2c(=O)nc(N)nc1-2`, 4.96%.
Same read-out and setting: next, `CCOC(=O)c1cn(CC)c2cc(N3CCCCC3)c(F)cc2c1=O`: 3.64%.
Take `CCN(CC)CCNC(=O)c1ccc(N/C=C2\C(=O)Nc3ccc(S(=O)(=O)Cc4c(Cl)cccc4Cl)cc32)cc1`: the inhibition was -0.63%.
Same read-out and setting: next, `CC1(C)[C@H]2CC[C@@H](CNc3nc(NCCc4c[nH]cn4)nc(Nc4ccc(Oc5ccccc5)cc4)n3)[C@@H]1C2`: -1.54%; `CCCCCN1CCCC1CNS(=O)(=O)c1cccc(C(=O)Nc2cccc(C#N)c2)c1` (stereo not drawn): 4.82%.
Still for that read-out and setting: for `Cn1cnc2nc(NCCc3ccccc3)nc(NCc3cccc4ccccc34)c21` the value was 1.38%; for `O=C(Nc1ccc(Cl)cc1)c1ccc(CN2CCCN(Cc3cccc(O)c3)CC2)cc1`, 1.35%.
Still for that read-out and setting: for `CC1CCN(C(=O)CSc2nc(-c3ccc(C(C)C)cc3)no2)CC1` the value was 9.21%.
Consider `CC(C)c1ccc(-c2noc(SCC(=O)N(C)c3ccc(F)cc3)n2)cc1`, for which the inhibition worked out at 0.23%.
